# This is a sample that favours compounds with a hit; in the whole collection about 5.4% have one here.
# Sm TGR block: qHTS Assay for the Inhibitors of Schistosoma Mansoni Peroxiredoxins; Schistosoma mansoni thioredoxin glutathione reductase (TGR), Q962Y6; purified TGR, DTNB reduction, TNB absorbance 405 nm; Potency, µM (top dose mostly 114 µM), inactives show at the highest dose activity change, negative = inhibition, actives largely listed as inhibitors; 3% of 360,000 active; AID 485364, 2010; active means well fitted inhibition curve with a large enough effect; inconclusive means small, poorly fitted or top-dose-only effect; inactive means no such curve, though single readings can be large or run the other way; further: nearly all actives have a fitted effect of over 60% in size
#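 TGR 20 nM + NADPH 100 uM (dispensed conc.), cpd preinc 15 min RT; start with NADPH (500 uM addition) then DTNB (15 mM addition). Kinetic TNB absorbance, 405 nm filter. Four-parameter Hill fit across titration.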
# Marburg entry inh: qHTS for inhibitors of binding or entry into cells for Marburg Virus. Marburg virus pseudotyped entry inhibition, cell reporter. 1.8% of 300,000 active. Potency, µM (top dose mostly 37.8 µM), for inactives: top-dose activity change, negative = inhibition, usual class: inhibitors. AID 540276, 2011; calls by dose curve; tested in HEK293 cells
# VACV mCherry inh: qHTS for Stage-Specific Inhibitors of Vaccinia Orthopoxvirus: mCherry Reporter Primary qHTS; Vaccinia virus mCherry reporter infection, fluorescence; Potency, µM (titrated, usually from 36.5 µM), inactives show at the highest dose activity change, negative = inhibition, most hits filed as inhibitors; 0.63% of 310,000 active; calls by dose curve; tested in A549 cells; further: nearly all actives have a fitted effect of over 35% in size
# VACV Venus inh: qHTS for Stage-Specific Inhibitors of Vaccinia Orthopoxvirus: Venus Reporter Primary qHTS; Vaccinia virus Venus reporter expression, fluorescence; Potency, µM (doses to about 36.5 µM), for inactives: at the top dose activity change, negative = inhibition, hits mostly inhibitors; 0.46% of 330,000 active; calls by dose curve; tested in A549 cells; further: nearly all actives have a fitted effect of over 30% in size
# LASV entry inh: qHTS for Inhibitors of binding or entry into cells for Lassa Virus. Lassa virus pseudotype entry inhibition, cell reporter. Potency, µM (top dose mostly 37.9 µM), without a hit: at the top dose activity change, negative = inhibition, usual class: inhibitors. 1.2% of 300,000 active. AID 540256, 2011; calls by dose curve; tested in HEK293 cells; further: nearly all actives have a fitted effect of over 50% in size
# FMDV inh: High Throughput Screening for Foot and Mouth Disease Virus Antivirals; Potency, µM (series often up to 57.9 µM), without a hit: at the highest dose activity change, negative = inhibition, hits mostly inhibitors; 1.2% of 410,000 active; AID 1159524, 2015; FMDV antiviral cell-based qHTS; calls by dose curve; tested in HEK293T cells; further: read-out not given here; nearly all actives have a fitted effect of over 45% in size
# Numbers without * were called inactive; i = inactive; ? = inconclusive; / = no result given; ! = not active in a repeat; [ ] = dose if it differs, or a comment. On the % scale 0 is the no-effect control and ±100 the full control effect; potency means the concentration at half of the fitted maximal effect.
SMILES,Sm TGR block,Marburg entry inh,VACV mCherry inh,VACV Venus inh,LASV entry inh,FMDV inh
CC(C)=CCCC(C)=CCON=C1C[C@@H](O)[C@@H](O)[C@@H]2[C@H]3C(=O)N(Cc4ccccc4)C(=O)[C@@H]3CC[C@@H]12,/,3%[14.2 µM],/,/,/,/
COc1ccc(C(C)=O)cc1COC(=O)c1cnc(Cl)c(Cl)c1,1.4µM*,-1%[46.1 µM],0%,2%,/,?
CC1CCN(c2ccc(-c3cccc(NC(=O)C(F)(F)F)c3)nn2)CC1,-20%,?,-14%,-9%,2.2µM*,16µM*
CC(=O)[C@H]1CC[C@H]2[C@@H]3CCC4=CC(=O)CC[C@]4(C)[C@H]3CC[C@]12C,2%,?,-11%,-28%,?,?
COc1ccc(CC(=O)Nc2c3c(nn2C(C)(C)C)CS(=O)(=O)C3)cc1OC,35µM*,-15%,-4%,-1%,8%,-2%
CCCCn1c(=O)c2oc3ccccc3c2n(Cc2ccc(OC)cc2)c1=O,6%,/,-11%,-9%,5%[46.1 µM],-9%
N[C@@H](Cc1c[nH]c2ccccc12)C(=O)O,14µM*,?,/,/,?,/
CCCS(=O)(=O)c1c(S(=O)(=O)CCC)c2c(C)cccn2c1C(=O)OC,10µM*,-18%,-1%,-16%,-2%,/
COc1ccc(/C=C2\SC(=S)N(CCC(=O)N3CCOCC3)C2=O)cc1,1%,-21%,-28%,?,16%,27%
COCCN1CCN(C(=O)c2cnn(-c3nccc(-c4ccccc4OC)n3)c2-c2ccco2)CC1,/,/,-13%,20%,/,-17%
Cc1[nH]nc(SCC(=O)NCc2ccccc2)c1[N+](=O)[O-],-5%,12%,-9%,-3%,5%,7%
NC(=O)C1=C[C@@H](c2coc3ccccc3c2=O)C[C@@H](OCCCCO)O1,1%,/,i,-22%,/,-9%
Cc1ccc(-n2c(SCc3ccccc3)nc3c([nH]c4ccccc43)c2=O)cc1,5%,/,-15%,-16%,-6%[46.1 µM],-17%
COc1ccc(CC(=O)N(Cc2ccccc2)c2cccc(C)c2)cc1OC,5%,-18%,-3%,-16%,-29%,?
O=[N+]([O-])c1ccc(S(=O)(=O)c2cccc(C(F)(F)F)c2)nc1,/,11µM*,-20%,?,?,18µM*
COc1cccc(C(=O)N/N=C(/c2ccccc2)c2ccccn2)c1,1%,?,2µM*,?,?,?
CCOC(=O)c1c(C)c(-c2ccccc2)n(CC(=O)Nc2cc(OC)cc(OC)c2)c1C,-31%,-12%[46.1 µM],-19%,-15%,/,?
N=c1c2c(n(Cc3ccccc3)c3c1CCC3)CCC2,0%,?,/,?,1.6µM*,?
Clc1ccc(-n2cccc2CN2CCOc3ccc(CN4CCOCC4)cc3C2)nc1,/,/,i,-14%,/,-6%
CN(C)c1ccc(CN(C(=O)c2ccc(Cl)c([N+](=O)[O-])c2)C2CCS(=O)(=O)C2)cc1 (stereo unspecified),?,11µM*,-15%,-9%,?,-15%
Cc1cc(C(=O)Nc2ccc(S(=O)(=O)N3CCCC3)cc2)no1,-1%,-16%,-2%,-7%,19%,0%
Cc1ccc(C)c(OCC(O)CN2CCC(CN3C(=O)c4cccc5cccc(c45)C3=O)CC2)c1 (stereo unspecified),-9%,?,-1%,-17%,?,?
Cc1sc(NC(=O)/C=C/c2ccc3c(c2)OCO3)nc1-c1ccccc1,-7%,?,-24%,-21%,?,6.3µM*
CN(C)c1ccc(/C=C/c2ccnc3ccc(F)cc23)cc1,/,/,-39%,-42%,/,/
O=[N+]([O-])c1cc(Br)c(Nc2ccccc2)c([N+](=O)[O-])c1,11µM*,/,/,/,/,?
SMILES,Sm TGR block,Marburg entry inh,VACV mCherry inh,VACV Venus inh,LASV entry inh,FMDV inh
COc1ccc(C(CNC(=O)c2cc(C)oc2C)N2CCOCC2)cc1 (stereo unspecified),28µM*,-2%,/,/,14%,96%
Oc1c(C(c2ccccc2)N2CCN(c3cccc(Cl)c3)CC2)sc2nc(-c3ccco3)nn12 (stereo unspecified),-1%,/,-22%,-18%,2%[46.1 µM],-3%
COc1ccc(/C=C2/C(=O)NC(=O)N(C3CCCCC3)C2=O)cc1CSc1ccccn1,35µM*,/,/,/,/,/
COc1ccc(CN2CCOc3ccc(CN4CCC(Oc5cccnc5)CC4)cc3C2)cc1,/,/,-12%,-25%,/,-24%
NC(=O)CSc1nc2c(c(=O)n1-c1ccccc1)C1(CCCCC1)Cc1ccccc1-2,-1%,?,i,-25%,?,20µM*
COc1cccc(/C=C/C(=O)OC(C)C(=O)Nc2c(C)n(C)n(-c3ccccc3)c2=O)c1 (stereo unspecified),11%,0%[46.1 µM],-20%,-8%,-14%,3%
CCOC(=O)Cn1nnnc1C(C(C)C)N(Cc1cc2c(C)cc(C)cc2[nH]c1=O)C1CCCC1 (stereo unspecified),?,8.9µM*,/,-16%,?,?
Cc1occc1C(=O)Nc1nnc(C(F)(F)F)s1,-2%,-4%,-12%,-12%,43%,36%
CCOC(=O)c1cnc2ccc(OC)cc2c1NCCc1ccc(OC)c(OC)c1,2%,?,?,?,?,18µM*!
Cc1ccccc1CN1C(=O)C(C)S/C1=N/N=C/c1ccco1 (stereo unspecified),25µM*,/,/,/,/,-16%
Cc1cc(C(=O)Nc2cccc(-c3nc(CNC(=O)c4ccccc4C(F)(F)F)c(C)o3)c2)c(C)o1,/,/,2%,7%,/,28%
CCOC(=O)c1sc(NC(=O)c2cc(CC)on2)c(C(=O)OCC)c1C,8%,2%[46.1 µM],-11%,-4%,23%[46.1 µM],-11%
COc1cccc(/C=C/c2nc(C#N)c(N3CCC(C(N)=O)CC3)o2)c1,3%,0%[46.1 µM],-9%,-1%,?,6%
CCOC(=O)c1c(NC(=O)CCN2CCOCC2)sc(C)c1-c1ccccc1,2%,?,i,-20%,3.2µM*,?
Cc1ccc(S(=O)(=O)n2cccc2/C=C/[N+](=O)[O-])cc1,/,/,?,?,/,16µM*
COc1ccc(CNC[C@@H](CCCCN(C)Cc2ccc(OC)cc2)N2C[C@H](c3ccccc3)N(CCc3ccc(Cl)c(Cl)c3)C(=O)C2=O)cc1,-21%,/,?,22µM*,/,?
COc1cc(CNC(=O)CCCC/C=C/C(C)C)ccc1O,-15%,/,-2%,?,/,45µM*!
COc1ccccc1-n1c(-c2ccccc2)c[n+]2c1CCc1ccccc1-2,-14%,?,-17%,?,2.8µM*,3.2µM*
CC(C)CCNC(=O)C1CCN(c2nc3ccc(Cl)cc3[nH]2)CC1,10%,/,i,-17%,7%[46.1 µM],-9%
CN(C)C=NC(=O)c1cc(C(=O)c2ccc(C(C)(C)C)cc2)c[nH]1,6%,?,i,-2%,3.2µM*,8%

# Assay outcomes from PubChem BioAssay.
